An excerpt weighted towards active compounds, which were near 3.5% of everything screened.
Rv3671c inh = Rv3671c (M. tuberculosis) protease inhibition. 320,000 tested, 0.048% active. inhibition, % at 5.96 µM. AID 2606. P9WHR9; in the data active means inhibition above about 38%;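 further: extracellular domain of Rv3671c used as enzyme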
Target sequence (P9WHR9 whole entry, looked up, the tested form may be a part): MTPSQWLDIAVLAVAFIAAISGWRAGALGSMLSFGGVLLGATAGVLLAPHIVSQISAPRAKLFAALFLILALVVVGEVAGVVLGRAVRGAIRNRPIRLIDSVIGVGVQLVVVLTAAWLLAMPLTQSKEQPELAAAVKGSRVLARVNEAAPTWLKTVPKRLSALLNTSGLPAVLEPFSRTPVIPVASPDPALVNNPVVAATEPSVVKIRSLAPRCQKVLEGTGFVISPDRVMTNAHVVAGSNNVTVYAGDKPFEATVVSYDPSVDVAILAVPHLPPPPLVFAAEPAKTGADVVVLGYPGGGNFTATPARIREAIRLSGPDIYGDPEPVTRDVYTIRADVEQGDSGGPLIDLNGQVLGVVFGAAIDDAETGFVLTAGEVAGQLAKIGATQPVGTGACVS
FBA Mtb inh = inhibits M. tuberculosis FBA enzyme; P9WQA3; AID 588726; inhibition, % at 1 µM; purified M. tuberculosis FBA, fluorescence read-out; 360,000 tested, 2.3% active; in the data active means inhibition above about 27%
UGM FP inh = blocks M. tuberculosis UGM enzyme | purified UGM, fluorescence polarization probe displacement | P9WIQ1 | AID 504406 | 320,000 tested, 0.06% active | inhibition, % at 10 µM; in the data active means inhibition above about 10%, passing the limit was not always enough; inconclusive means no clear call, values can overlap the other calls
GDH-TPI inh = inhibits GDH-TPI coupling enzymes, artifact for Mtb FBA screen. GDH-TPI coupled enzyme counterscreen, NADH absorbance. inhibition, % at 4.8 µM. 360,000 tested, 1.2% active. AID 588335; in the data active means inhibition above about 30%
Mtb bLac sens = beta-lactam sensitization of Mtb H37Rv; M. tuberculosis H37Rv growth with meropenem, percent inhibition; inhibition, % at 25 µM; 330,000 tested, 0.27% active; call rule not given here;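 further: growth measured after seven days incubation then overnight dye step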
A number is an active result; 0 = inactive; ? = inconclusive; - = no result given; + = active, no number.

SMILES	Rv3671c inh	FBA Mtb inh	UGM FP inh	GDH-TPI inh	Mtb bLac sens
CSc1c(C#N)c(N)nc2sc(C(=O)c3ccccc3)c(N)c12	0	0	0	46.2	0
O=C1CC(c2ccc(F)cc2)CC2=C1C(c1ccc([N+](=O)[O-])o1)Nc1ccccc1N2 (stereo not drawn)	0	0	0	37.9	0
O=C(NCCN1C(=O)S/C(=C\c2ccc(F)cc2)C1=O)c1cccc(S(=O)(=O)N2CCOCC2)c1	0	0	0	36	0
NC(=S)NC(=O)/C=C/c1ccccc1	0	0	0	0	0
COc1cc(/C=C2\SC(=O)N(CCNC(=O)c3c(C)noc3C)C2=O)cc(OC)c1OC	0	0	0	31	0
O=C1COc2ccc(C(=O)CSc3ccccc3C(=O)O)cc2N1	0	0	0	0	0
CC(C)(C)N(CC(=O)NC1CCCCC1)C(=O)CS(=O)CC(=O)Nc1ccc(F)cc1 (stereo not drawn)	0	0	0	0	0
CC(c1ccco1)N(C(=O)c1ccccc1NS(=O)(=O)c1ccc(Cl)c([N+](=O)[O-])c1)c1ccccn1 (stereo not drawn)	0	0	0	32.1	0
O=C(CN1C(=O)C2C3C=CC(C3)C2C1=O)Nc1ccc(F)cc1 (stereo not drawn)	0	0	0	0	0
CC(CCc1ccccc1)NC(=O)c1ccc(F)cc1 (stereo not drawn)	0	0	0	0	0
COc1ccc(-c2cc(C(=O)N3CCCC3)c3ccccc3n2)cc1	0	148	0	0	0
CC(CC(=O)Nc1ccc2c(c1)c(=O)n(C)n2-c1ccccc1)c1ccccc1 (stereo not drawn)	-	0	-	0	-
Cc1c(OC(C)C(=O)O)ccc2c3c(c(=O)oc12)CCCC3 (stereo not drawn)	0	172.6	0	0	0
Cc1cc(C(=O)N/N=C/c2ccccc2)c(C)o1	0	0	0	0	0
Cn1cc(/C=N/NC(=O)c2ccccc2O)c2ccccc21	0	0	0	59	0
CN=Cc1nc(-c2ccccc2)oc1O	0	0	0	59	0
O=C(CN1CCOCC1)Nc1ncc(Cc2cccc(Cl)c2Cl)s1	0	0	0	0	0
Cn1c(SCC(=O)NCC2CCCO2)nc2c(c1=O)SCC2 (stereo not drawn)	0	0	0	0	0
CC(C)(C)NC(=O)CN1C(=O)c2cccc3cccc1c23	-	0	-	0	-
COc1cc2c(cc1OC)-c1cc(Nc3cccc(F)c3)nc(=O)n1CC2	-	0	-	33.8	-
CSc1ccc(CCNC(=O)c2cc(C)nn2-c2ccccc2)cc1	0	0	0	0	0
Cc1csc2ncc(C(=O)N3CCc4ccccc43)c(=O)n12	0	0	0	51.9	0
O=C(NN1CCOCC1)c1c(-c2ccccc2)sc2ccccc12	0	0	0	0	0
COC(=O)c1ccc(-c2ccc(/C=N/NC(=O)Cc3nnc(N)s3)o2)cc1	0	27.6	0	36.6	0
O=C1c2ccccc2NC(c2ccncc2)N1c1ccccn1 (stereo not drawn)	0	54	0	0	0
SMILES	Rv3671c inh	FBA Mtb inh	UGM FP inh	GDH-TPI inh	Mtb bLac sens
CC1CCN(C(=O)CSc2ccc(-c3ccccc3)nn2)CC1	0	0	0	0	0
COc1ccc(/C=N/NC(=O)c2cc(C3CC3)[nH]n2)cc1OC	0	0	0	0	0
O=c1cc[nH]c2ccc(OC(F)(F)F)cc12	0	0	0	0	0
CC1Sc2ccc(S(=O)(=O)CCC(=O)Nc3ccc(C(C)C)cc3)cc2NC1=O (stereo not drawn)	0	0	0	0	0
Cc1[nH]n(-c2ccc([N+](=O)[O-])cc2)c(=O)c1C=NCCc1c(C)[nH]c2ccccc12	0	0	0	31	0
CS(=O)(=O)N1CCN(C(=O)c2cc(-c3cccs3)nc3ccccc23)CC1	0	125	0	31	0
O=C1N=c2ccccc2=C1c1sc(=S)n(Cc2ccccc2Cl)c1O	0	0	0	0	0
COc1ccc(NC(=O)C2CCCN(S(C)(=O)=O)C2)cc1OC (stereo not drawn)	0	0	0	0	0
Cc1c(N/N=C(\C#N)C(=O)c2ccc(Cl)cc2)c(=O)n(-c2ccccc2)n1C	0	0	0	0	0
O=C(Cc1ccc(Br)cc1)c1ccc(O)cc1O	0	0	0	41.0	0
Cc1ccc2nc(-c3ccc(SCC(=O)O)nc3)[nH]c2c1	0	+	0	53.1	0
Cc1cc(NC(=O)c2sc3ccccc3c2O)no1	-	+	0	0	0
c1ccc2c(c1)-c1cccc3cccc-2c13	0	0	0	0	0
C=CCn1c(O)c(N=NC(=O)CNC(=O)/C=C/c2ccco2)c2ccccc21	0	0	0	35.2	0
O=C1CCC/C(=N/NC(=O)c2sc3ccccc3c2Cl)C1	0	0	0	54.7	0
CC(=O)N1CCN(C(c2ccccc2)c2ccccc2)CC1	0	0	0	-	-
Cc1c(/C=C/C(=O)c2ccc(O)cc2)cnn1C	0	0	0	39	0
Nc1nc2c(C(=O)N3CCOCC3)nnn2c2ccccc12	0	116.7	0	0	0
Oc1oc(-c2ccccc2)nc1/C=N/c1ccccn1	0	0	0	0	0
O=C(O)c1ccc(N/N=C/c2cccc(F)c2)cc1	0	0	-	36.6	0
CC(=O)N(C)c1ccc(N=Nc2ccc3ncccc3c2)cc1	-	0	-	56.4	-
Cc1ccc(-c2nnc(Nc3ccc(CC(N)=O)cc3)c3ccccc23)cc1S(=O)(=O)NCC1CCCO1 (stereo not drawn)	0	0	0	32	0
COc1cc2c3c(cccc3c1)C(=O)N(CCN1CCCC1)C2=O	-	147	-	0	-
Cc1ccc(N(CC(=O)Nc2ccc(-c3nc4ccc(C)cc4s3)cc2)S(C)(=O)=O)cc1	0	0	0	37.5	0
Clc1ccc(CO/N=C/c2cccs2)cc1	0	0	0	0	0
SMILES	Rv3671c inh	FBA Mtb inh	UGM FP inh	GDH-TPI inh	Mtb bLac sens
O=C(CSc1nc(=O)n2ccccc2n1)Nc1ccc2c(c1)OCO2	0	0	0	0	0
Cn1c(-c2ccc(C=O)s2)nc2ccccc21	0	0	0	0	0
Oc1ccc(/C=N/N=C/c2ccc(O)c(O)c2)cc1O	0	0	0	43	0
CCN(CC)CCN(C(=O)c1cc2c(ccc3ccccc32)oc1=O)c1nc2cc3c(cc2s1)OCCO3	0	+	0	0	0
NC(=O)c1ccsc1NC(=O)COC(=O)C1CC2CCCC(C1)C2=O (stereo not drawn)	0	0	0	0	0
CCn1cc(C(=O)NCc2ccco2)c(=O)c2ccc(C)nc21	0	0	0	0	0
CCCCn1c(/N=C/c2ccc(N(C)C)cc2)nc2ccccc21	0	0	0	52	0
CC(C)[C@H](NC(=O)[C@@H]1CSC2c3ccccc3C(=O)N21)C(=O)NC1CCCCC1 (stereo partly drawn)	0	0	0	0	0

Screening results: PubChem, several laboratories
